Among the data in PubChem BioAssay (NCI) are growth inhibition values, retold here.

This is part of a sample that, as a whole, favours compounds with a hit. Of some 79,000 tested, about 15% had one in any assay. Values without a mark were called inactive. Active and inactive are the calls of the source. Rule as the data show it: active = growth inhibition above about 70%; inactive = the rest.

Experiment [1] is described as follows: NCI Yeast Anticancer Drug Screen. Data for the rad50 strain (AID 155).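 Also: 0% = growth of vehicle-only cultures of the same strain.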 The note with it: S. cerevisiae rad50 strain growth inhibition, stronger effect = higher value. The method in brief:
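Vehicle-treated cultures provide the reference for the growth inhibition reported for compound-exposed, repair-deficient yeast.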

Experiment [2] in a line: NCI Yeast Anticancer Drug Screen. Data for the mec2-1 strain (AID 157). The note with it: S. cerevisiae mec2-1 strain, stronger effect = higher value. In outline:
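Readout is yeast growth inhibition, normalised to vehicle-treated controls, in the mec2-1 strain exposed to compound.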

Experiment [3] can be described thus: NCI Yeast Anticancer Drug Screen. Data for the sgs1 mgt1 strain (AID 161).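 Also: 0% = growth of cultures given vehicle only.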 The note with it: S. cerevisiae sgs1 mgt1 strain, stronger effect = higher value. The method in brief:
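Compounds are added to genetically altered yeast, and growth is compared with cultures given vehicle alone to give percent inhibition.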

The nature of experiment [4]: NCI Yeast Anticancer Drug Screen. Data for the cln2 rad14 strain (AID 165).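 Also: 0% = growth equal to vehicle treated cultures.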 The note with it: S. cerevisiae cln2 rad14 strain, stronger effect = higher value. In outline:
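Relative to vehicle controls, growth inhibition of compound-treated cln2 rad14 yeast was recorded.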

A short description of experiment [5]: NCI Yeast Anticancer Drug Screen. Data for the bub3 strain (AID 167). The note with it: S. cerevisiae bub3 mutant strain, stronger effect = higher value. The method in brief:
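Mutant yeast screening strain plus compound; vehicle-treated cultures serve as the 0% inhibition reference.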

A short description of experiment [6]: NCI Yeast Anticancer Drug Screen. Data for the mlh1 rad18 strain (AID 175). The note with it: S. cerevisiae mlh1 rad18 strain growth inhibition, stronger effect = higher value. The method in brief:
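Test agents were incubated with a yeast strain of defined genotype (DNA damage repair defect). Inhibition of growth was derived by comparison with vehicle-exposed cultures.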

The mark [7] stands for this setting: at 5.0 µM (retest, dose inferred, filed as 0.5).
Setting [8] is: at 50.0 µM (retest, dose inferred, filed as 5.0).

For `C[PH+](C)C.C[PH+](C)C.[Au]`, the growth inhibition is 36% in experiment [1] (setting [7]); 70% (active) in experiment [1] (setting [8]); 85.7% (active) in experiment [1] (at 50.0 µM); 30% in experiment [2] (setting [7]); 89% (active) in experiment [2] (setting [8]); 91.8% (active) in experiment [2] (at 50.0 µM). For the same molecule, the growth inhibition in experiment [3] (setting [7]) is 59%; in experiment [3] (setting [8]) it was 82% (active); in experiment [3] (at 50.0 µM), 91% (active); in experiment [4] (setting [7]) it was 18%; in experiment [4] (setting [8]) it was 32%; in experiment [4] (at 50.0 µM), 88% (active). In addition, the growth inhibition was 27% in experiment [5] (setting [7]); 57% in experiment [5] (setting [8]); 89.5% (active) in experiment [5] (at 50.0 µM); 68% in experiment [6] (setting [7]); 91% (active) in experiment [6] (setting [8]); 89% (active) in experiment [6] (at 50.0 µM).

`CC12CCCCC1C(=O)C2(Cl)Cl` (configuration not stated): the growth inhibition was -1% in experiment [1] (setting [7]); 11% in experiment [1] (setting [8]); 11.8% in experiment [1] (at 50.0 µM); 1% in experiment [2] (setting [7]); 17% in experiment [2] (setting [8]); -2.45% in experiment [2] (at 50.0 µM). The growth inhibition in experiment [3] (setting [7]) is -1%; in experiment [3] (setting [8]) it was 48%; in experiment [3] (at 50.0 µM), 43%; in experiment [4] (setting [7]), -1%; in experiment [4] (setting [8]), -4%; in experiment [4] (at 50.0 µM), 1.65%. In addition, the growth inhibition was 3% in experiment [5] (setting [7]); 13% in experiment [5] (setting [8]); -3.55% in experiment [5] (at 50.0 µM); 1% in experiment [6] (setting [7]); 37% in experiment [6] (setting [8]); 27.4% in experiment [6] (at 50.0 µM).

As to `COc1ccccc1[As]=[As]c1ccccc1OC` (configuration not stated), the growth inhibition in experiment [1] (setting [7]) is 30%; in experiment [1] (setting [8]), 99% (active); in experiment [1] (at 50.0 µM) it was 99.5% (active); in experiment [2] (setting [7]), 20%; in experiment [2] (setting [8]) it was 99% (active); in experiment [2] (at 50.0 µM), 99.5% (active). The growth inhibition in experiment [3] (setting [7]) was 48%; in experiment [3] (setting [8]) it was 99% (active); in experiment [3] (at 50.0 µM), 99.4% (active); in experiment [4] (setting [7]), 34%; in experiment [4] (setting [8]), 99% (active); in experiment [4] (at 50.0 µM) it was 98.3% (active). Moreover, the growth inhibition in experiment [5] (setting [7]) was 85% (active); in experiment [5] (setting [8]), 99% (active); in experiment [5] (at 50.0 µM) it was 99.3% (active); in experiment [6] (setting [7]), 75% (active); in experiment [6] (setting [8]) it was 99% (active); in experiment [6] (at 50.0 µM), 99.3% (active).

Take `O=C1c2ccccc2C[CH]1[Hg][Cl]` (configuration not stated): the growth inhibition in experiment [1] (setting [7]) is 99% (active); in experiment [1] (setting [8]), 99% (active); in experiment [1] (at 50.0 µM), 99.2% (active); in experiment [2] (setting [7]), 100% (active); in experiment [2] (setting [8]), 100% (active); in experiment [2] (at 50.0 µM), 99.5% (active). Moreover, the growth inhibition in experiment [3] (setting [7]) was 100% (active); in experiment [3] (setting [8]) it was 99% (active); in experiment [3] (at 50.0 µM), 99.3% (active); in experiment [4] (setting [7]), 99% (active); in experiment [4] (setting [8]), 99% (active); in experiment [4] (at 50.0 µM), 96.2% (active). Besides, the growth inhibition was 99% (active) in experiment [5] (setting [7]); 99% (active) in experiment [5] (setting [8]); 98.7% (active) in experiment [5] (at 50.0 µM); 99% (active) in experiment [6] (setting [7]); 99% (active) in experiment [6] (setting [8]); 99.3% (active) in experiment [6] (at 50.0 µM).

As for `O=C(N/N=C/c1cc(Br)cc(Br)c1[O-])c1ccccc1O.O=C(N/N=C/c1cc(Br)cc(Br)c1[O-])c1ccccc1O.[Mn+2]`, the growth inhibition is 96% (active) in experiment [1] (setting [7]); 94% (active) in experiment [1] (setting [8]); 97.6% (active) in experiment [1] (at 50.0 µM); 98% (active) in experiment [2] (setting [7]); 96% (active) in experiment [2] (setting [8]); 95.7% (active) in experiment [2] (at 50.0 µM). The growth inhibition in experiment [3] (setting [7]) was 98% (active); in experiment [3] (setting [8]), 93% (active); in experiment [3] (at 50.0 µM), 93.2% (active); in experiment [4] (setting [7]), 93% (active); in experiment [4] (setting [8]), 90% (active); in experiment [4] (at 50.0 µM), 97.3% (active). Also, the growth inhibition is 96% (active) in experiment [5] (setting [7]); 94% (active) in experiment [5] (setting [8]); 96% (active) in experiment [5] (at 50.0 µM); 96% (active) in experiment [6] (setting [7]); 94% (active) in experiment [6] (setting [8]); 98% (active) in experiment [6] (at 50.0 µM).

Consider `C[C@]12C/C(=C/O)C(=O)C(O)=C1CC[C@@H]1C2CC[C@@]2(C)C1CC[C@@H]2O` (some centres not stated), for which the growth inhibition in experiment [1] (setting [7]) was 6%; in experiment [1] (setting [8]) it was 56%; in experiment [1] (at 50.0 µM), 78.9% (active); in experiment [2] (setting [7]), 5%; in experiment [2] (setting [8]), 33%; in experiment [2] (at 50.0 µM), 59.4%. Moreover, the growth inhibition in experiment [3] (setting [7]) was 4%; in experiment [3] (setting [8]) it was 70% (active); in experiment [3] (at 50.0 µM) it was 52.2%; in experiment [4] (setting [7]), 6%; in experiment [4] (setting [8]) it was 52%; in experiment [4] (at 50.0 µM) it was 62.2%. The growth inhibition in experiment [5] (setting [7]) was -39%; in experiment [5] (setting [8]), 81% (active); in experiment [5] (at 50.0 µM) it was 79.4% (active); in experiment [6] (setting [7]), 8%; in experiment [6] (setting [8]), 74% (active); in experiment [6] (at 50.0 µM), 89.2% (active).

Take `Clc1ccc(Cl)c(Cl)c1`: the growth inhibition in experiment [1] (setting [7]) is -10%; in experiment [1] (setting [8]) it was 99% (active); in experiment [1] (at 50.0 µM), 98.4% (active); in experiment [2] (setting [7]) it was -3%; in experiment [2] (setting [8]), 97% (active); in experiment [2] (at 50.0 µM), 99% (active). Besides, the growth inhibition in experiment [3] (setting [7]) is -6%; in experiment [3] (setting [8]) it was 98% (active); in experiment [3] (at 50.0 µM) it was 98.8% (active); in experiment [4] (setting [7]) it was 8%; in experiment [4] (setting [8]), 92% (active); in experiment [4] (at 50.0 µM) it was 96.5% (active). In addition, the growth inhibition in experiment [5] (setting [7]) is -8%; in experiment [5] (setting [8]) it was 98% (active); in experiment [5] (at 50.0 µM), 62%; in experiment [6] (setting [7]), 2%; in experiment [6] (setting [8]) it was 99% (active); in experiment [6] (at 50.0 µM), 98.2% (active).

`O=P(Oc1ccccc1)(Oc1ccccc1)Oc1ccccc1Cl`: the growth inhibition in experiment [1] (setting [7]) was 5%; in experiment [1] (setting [8]) it was 0%; in experiment [1] (at 50.0 µM) it was 29.4%; in experiment [2] (setting [7]) it was 3%; in experiment [2] (setting [8]) it was -8%; in experiment [2] (at 50.0 µM), 0.05%. In addition, the growth inhibition in experiment [3] (setting [7]) is -4%; in experiment [3] (setting [8]), 4%; in experiment [3] (at 50.0 µM) it was 13.6%; in experiment [4] (setting [7]), 0%; in experiment [4] (setting [8]), -14%; in experiment [4] (at 50.0 µM), -6.1%. Further, the growth inhibition in experiment [5] (setting [7]) was 2%; in experiment [5] (setting [8]) it was 28%; in experiment [5] (at 50.0 µM) it was 66.5%; in experiment [6] (setting [7]), -13%; in experiment [6] (setting [8]), -3%; in experiment [6] (at 50.0 µM), 51.6%.

With `CN(C)c1ncnc2c1ncn2C1OC(CO)C2NP(=O)(N(CCCl)CCCl)OC21` (configuration not stated), the growth inhibition is 1% in experiment [1] (setting [7]); 80% (active) in experiment [1] (setting [8]); 87.9% (active) in experiment [1] (at 50.0 µM); -3% in experiment [2] (setting [7]); 24% in experiment [2] (setting [8]); -1.35% in experiment [2] (at 50.0 µM). In addition, the growth inhibition is -3% in experiment [3] (setting [7]); 63% in experiment [3] (setting [8]); 71.2% (active) in experiment [3] (at 50.0 µM); 8% in experiment [4] (setting [7]); 5% in experiment [4] (setting [8]); 13.6% in experiment [4] (at 50.0 µM). Also, the growth inhibition was 0% in experiment [5] (setting [7]); 48% in experiment [5] (setting [8]); 12.6% in experiment [5] (at 50.0 µM); -17% in experiment [6] (setting [7]); 23% in experiment [6] (setting [8]); 28.4% in experiment [6] (at 50.0 µM).
